# Mot1-301 SUMO = inhibitors of SUMOylation pathway: yeast Mot1-301 growth rescue. S. cerevisiae Mot1-301 growth rescue, ATP luminescence, 38.5C; percent above DMSO median, 100 means doubled. growth rescue, % at 18.8 µM. 320,000 compounds, 1% hits. AID 2716;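 active = every valid replicate shows activation above 250% relative to neutral control wells; inactive = the rest, any valid replicate at or below 250%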;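 also: OY570 slx delta 5 strain wells were the positive control but not used for scaling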
# CHT allo act = human CHT allosteric activation | Q9GZV3 | CHT-expressing cells, membrane potential dye, choline EC20; active compounds read high; LV-AA mutant CHT in HEK293 cells | B-score at 10 µM | 310,000 compounds, 0.49% hits;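 active = initial fluorescence not abnormally high and integrated response B-score, plate-corrected, over 3 SD above library mean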
# CHT block = human CHT choline transport inhibition. Q9GZV3. CHT-expressing cells, membrane potential dye, choline response; active compounds read low. B-score at 10 µM. 310,000 compounds, 0.86% hits. AID 488975;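 active = B-score over 3 SD under the library average, and starting fluorescence ratio not unusually high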;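 also: choline stimulus applied at its EC90 after an EC20 pre-addition; B-score computed on integrated fluorescence ratio after choline addition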
# MEKK2mut PB1 HTS = signal of MEK5 binding to mutant human MEKK2 PB1 domain. bead flow cytometry, Alexa488-MEK5 binding to MEKK2 mutant. 290,000 compounds, 0.35% hits. AID 1530. percent response, % at 10 µM; in the data active = percent response above about 24%, passing the limit was not always enough
# MEKK2 WT-MEK5 = raises or lowers MEK5 binding to wildtype human MEKK2 PB1 domain. binding response (% of control), % at 10 µM. 290,000 compounds, 1.1% hits. bead flow cytometry, Alexa488-MEK5 binding to MEKK2 WT; actives lie on both sides. AID 1531; in the data active = binding response below about 67% or above about 130%
# MEKK3 PB1 HTS = MEKK3-MEK5 PB1 interaction, increase or decrease; bead-based flow cytometry, Alexa488-MEK5 binding to MEKK3; actives lie on both sides; 0 = blocked by unlabeled MEK5, 100 = vehicle; 290,000 compounds, 1.4% hits; binding response (% of control), % at 10 µM;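 active = binding response more than 3 SD above or below the average of its plate-row segment, actives on both sides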;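 also: Alexa488 bead fluorescence after subtracting the streptavidin-only scavenger bead signal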
# Target sequence (Q99759 whole entry, looked up): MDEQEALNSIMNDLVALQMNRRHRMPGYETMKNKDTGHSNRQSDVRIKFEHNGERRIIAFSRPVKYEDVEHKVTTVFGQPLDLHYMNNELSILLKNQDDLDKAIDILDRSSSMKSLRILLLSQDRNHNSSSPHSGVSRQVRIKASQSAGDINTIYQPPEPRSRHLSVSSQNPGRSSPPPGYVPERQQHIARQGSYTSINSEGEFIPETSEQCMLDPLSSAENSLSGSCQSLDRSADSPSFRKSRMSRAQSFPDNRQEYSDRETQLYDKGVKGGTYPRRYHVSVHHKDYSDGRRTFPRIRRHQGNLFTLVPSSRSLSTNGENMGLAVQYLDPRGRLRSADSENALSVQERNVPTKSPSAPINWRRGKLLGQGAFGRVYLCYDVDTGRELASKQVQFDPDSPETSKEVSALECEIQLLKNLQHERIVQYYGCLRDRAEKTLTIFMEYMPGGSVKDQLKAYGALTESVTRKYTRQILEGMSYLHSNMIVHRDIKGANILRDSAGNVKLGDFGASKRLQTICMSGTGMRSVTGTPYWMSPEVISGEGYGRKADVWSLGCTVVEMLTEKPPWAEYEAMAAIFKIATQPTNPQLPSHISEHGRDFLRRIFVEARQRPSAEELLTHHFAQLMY
# Starred values were filed as active, the others as inactive; i = inactive; . = not tested or not shown; [ ] = remark or other dose. Only some compounds are listed: those with a hit (about 4.1% of all), similar ones and a draw of the others.
SMILES,Mot1-301 SUMO,CHT allo act,CHT block,MEKK2mut PB1 HTS,MEKK2 WT-MEK5,MEKK3 PB1 HTS
O=C(O)c1cn(C2CC2)c2cc(N3CCN(S(=O)(=O)c4ccc5c(c4)OCCO5)CC3)c(F)cc2c1=O,-12,i,i,3,103,102
O=C(c1ccccc1)c1ccc(OCCCCN2CCCCC2)cc1,4,i,i,1,104,96
Cc1ccc(NC(=O)CSc2n[nH]c(C)c2[N+](=O)[O-])cc1,150,i,i,-2,100,101
Oc1ccc(Cl)cc1-c1cc(-c2ccccc2)n[nH]1,343*,i,i,-4,98,96
Cc1c(C(=O)c2no[n+]([O-])c2C(=O)c2cnn(C)c2C)cnn1C,273,i,-5.9*,9,105,102
CC(=O)NC(CC(=O)OCc1ccc([N+](=O)[O-])cc1)c1ccccc1 (centres undefined),497*,i,i,1,106,101
Cc1ccc(NC(=S)N2CCCC(c3nc4ccccc4[nH]3)C2)cc1 (centres undefined),523*,i,i,-8,92,92
Nc1ccc(-c2nc3ncccc3o2)cc1,-5,i,i,-1,102,100
O=C(CSc1ccccc1)N1CCCC(Nc2ccccc2)C1 (centres undefined),-5,i,i,7,104,104
CC(=O)Nc1ccc(S(=O)(=O)NNc2ccc([N+](=O)[O-])cc2)cc1,296*,i,i,-3,97,93
O=C(CSC1CC(=O)N(CCc2ccccc2)C1=O)Nc1cccc(Cl)c1 (centres undefined),314*,i,i,7,141,105
Cc1nnc(SCc2nc3ccccc3s2)n1-c1ccccc1,-9,i,i,-3,93,90
Cc1ccc(-n2c(-c3ccc(Br)cc3)c[n+]3c2CCc2ccc4cccnc4c2-3)cc1,19,i,i,24,153*,105
CCN(CC(=O)Nc1cc(S(=O)(=O)N2CCOCC2)ccc1C)Cc1ccccc1,-5,i,i,.,.,.
CC(C)=CCC/C(C)=C/CCC(C)NCCN1CCNCC1 (centres undefined),2,i,i,48*,224*,110
CC(=O)CCc1ccc(Oc2nc(-c3cccnc3)nc3ccccc23)cc1,-3,i,i,-3,89,92
COc1ccccc1NC(=O)Cc1ccc(-c2ccccc2)cc1,26,i,i,-8,99,99
COCCCN1CC(=O)N2C(c3ccc(OC)c(OC)c3)c3[nH]c4ccccc4c3C[C@H]2C1=O (some centres undefined),305*,i,i,5,104,105
CN(c1ccccc1)S(=O)(=O)c1cccc(NS(=O)(=O)c2cccc(C(=O)O)c2)c1,-4,.,.,.,.,.
COc1ccc(CNC(=O)CCCn2nc(C)c3c(C)n(-c4ccc(C)cc4)nc3c2=O)cc1,5,i,i,1,102,100
O=C(COc1coc(CN2CCN(c3ccc(F)cc3)CC2)cc1=O)NC1CCCC1,297*,i,i,.,.,.
Cc1cc(NCCCn2ccnc2)n2nc(C)c(-c3ccc(Cl)cc3)c2n1,-1,i,-5.1*,6,120,100
CN(C)c1ccc(/C=C/C(=O)c2cc(Cl)ccc2O)cc1,6,i,i,-10,-1.0*,90
COc1ccc(C(OCC(O)CN(C)C2CCCCC2)c2ccc(OC)cc2)cc1 (centres undefined),16,i,i,11,161*,106
Cc1cccc(NC(=O)N2CCC(NC(=O)c3ccco3)CC2)c1,-12,i,i,-10,91,95
CC(OC(=O)c1ccc2c(c1)S(=O)(=O)c1ccccc1C2=O)C(N)=O (centres undefined),9,i,i,-4,97,101
COc1ccccc1-c1cc(C(=O)Nc2cccnc2)no1,10,11*,i,.,.,.
O=C(O)CN1C(=O)/C(=C\c2cccc(OC(=O)c3ccco3)c2)SC1=S,417*,i,i,-3,101,104
COc1ccc(NC(=O)COc2ccccc2)c(OC)c1,725,i,i,3,106,102

# High-throughput results from PubChem.
